7 compounds from PubChem BioAssay (Tox21) can be followed below.

Test [1] is described as follows: A CellTox Green Cytotoxicity Assay to monitor cytotoxicity in HEK293 cells - 32 hour (AID 1224881). Also: nearly all actives have a fitted effect of over 40% in size. In a few lines:
(§1)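 Homogeneous no-lysis format: HEK293 cell suspension mixed with CellTox Green reagent, seeded, incubated 5 h at 37 C/5% CO2, then dosed by pintool with compound in DMSO.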

A short description of test [2]: A CellTox Green Cytotoxicity Assay to monitor cytotoxicity in HepG2 cells - 0 hour (AID 1224882). Also: nearly all actives have a fitted effect of over 35% in size. A digest of the protocol:
(§2)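 Fluorescent DNA-binding dye, 600 HepG2 cells/well, 5 h preincubation then compound in DMSO; same plates read at 0–40 h, 37 C.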

A short description of test [3]: A CellTox Green Cytotoxicity Assay to monitor cytotoxicity in HepG2 cells - 32 hour (AID 1224883). Also: nearly all actives have a fitted effect of over 50% in size. A digest of the protocol:
as §2

Test [4] is described as follows: A CellTox Green Cytotoxicity Assay to monitor cytotoxicity in HEK293 cells - 8 hour (AID 1224884). Also: nearly all actives have a fitted effect of over 35% in size. In a few lines: as §1
The nature of test [5]: qHTS RealTime-Glo MT Cell Viability Assay in HepG2 cells - 16 hour (AID 1224885). Also: nearly all actives have a fitted effect of over 50% in size. A digest of the protocol: (§3)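 Cells + NanoLuc/prosubstrate dispensed (600 cells/well) → 5 h at 37 C/5% CO2 → compounds in DMSO transferred → 40 h incubation at 37 C, luminescence read at 0, 8, 16, 24, 32, 40 h.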
(In general: In qHTS, concentration-response curves come from the screen itself.)

Test [6] is described as follows: A CellTox Green Cytotoxicity Assay to monitor cytotoxicity in HEK293 cells - 16 hour (AID 1224888). Also: nearly all actives have a fitted effect of over 35% in size. In a few lines:
as §1

Test [7] can be described thus: qHTS RealTime-Glo MT Cell Viability Assay in HepG2 cells - 0 hour (AID 1224889). Also: nearly all actives have a fitted effect of over 50% in size. A digest of the protocol:
as §3

The nature of test [8]: A CellTox Green Cytotoxicity Assay to monitor cytotoxicity in HepG2 cells - 8 hour (AID 1224890). Also: nearly all actives have a fitted effect of over 45% in size. In a few lines: as §2
Test [9] is described as follows: qHTS assay to identify small molecule antagonists of the estrogen receptor alpha (ER-alpha) signaling pathway using the BG1 cell line in the presence of 0.1 nM 17-beta-estradiol - cell viability counter screen (AID 1259241). Also: nearly all actives have a fitted effect of over 40% in size. A digest of the protocol: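 VM7Luc4E2 cells (endogenous full-length ER-alpha, 4xERE-luciferase), cultured 5 days in charcoal-stripped serum, exposed to compounds with 0.1 nM 17beta-estradiol (final) for 22 hr at 37C. Viability read in same wells as live-cell protease fluorescence after 30 min.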

Test [10] is described as follows: qHTS assay to identify small molecule antagonists of the androgen receptor (AR) signaling pathway using the MDA cell line in the presence of 0.5 nM R1881 - cell viability counter screen (AID 1259242). Also: nearly all actives have a fitted effect of over 45% in size. In a few lines:
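Human breast carcinoma MDA-kb2 cells, cultured without CO2, receive compounds alongside 0.5 nM (final) R1881 agonist. After 16 hr at 37C, viability is taken as live-cell protease signal.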

Test [11] can be described thus: qHTS assay to identify small molecule phospholipidosis (PLD) inducers (AID 1259344; active = well fitted curve in the direction sought with a large enough effect; an effect the other way counts as inactive or inconclusive). In a few lines:
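Read-out is LipidTOX Red fluorescence (ex 595/em 615) imaged in HepG2 cells after 24 h compound exposure at 37 C, with Hoechst nuclear counterstain (ex 352/em 461) allowing per-cell normalisation.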

Test [12] is described as follows: qHTS assay to identify small molecule HDAC inhibitors (AID 1259364). Also: potency is read from the fitted curve at half-maximal effect.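 Also: wild-type HCT-116 cells with endogenous class I/II HDAC activity; nearly all actives have a fitted effect of over 45% in size.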 In a few lines: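 After a 2 hr compound incubation (37C, 5% CO2), HCT-116 cells seeded at 1,500/well the day before received HDAC-Glo reagent; signal read as luminescence after 30 min at room temperature.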
Test [13] in a line: qHTS assay to identify small molecule HDAC inhibitors - cell viability counter screen (AID 1259365). Also: series mostly up to about 92 µM; nearly all actives have a fitted effect of over 50% in size. A digest of the protocol:
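Wild-type HCT-116 cells, 1,500/well, cultured overnight, then compound-treated 2 h at 37 C. Viability measured as ATP luminescence with CellTiter-Glo after 30 min at room temperature.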

Test [14] can be described thus: qHTS assay to identify small molecule agonists of the sonic hedgehog signaling (Shh) pathway - cell viability counter screen (AID 1259366). Also: nearly all actives have a fitted effect of over 50% in size. In a few lines:
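NIH/3T3-derived Gli1-Luc reporter cells, 2,000 per well, received compound after 4 h and were treated about 23 h at 37C. Viability measured in the same wells by CellTiter-Fluor fluorescence after 1 h.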

Test [15] in a line: qHTS assay to identify small molecule antagonists of the sonic hedgehog signaling (Shh) pathway - cell viability counter screen (AID 1259367). Also: nearly all actives have a fitted effect of over 55% in size. A digest of the protocol: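 Fluorescence read-out (CellTiter-Fluor, 1 hr at 37C) taken after 23 hr compound treatment of 3T3 Gli1-Luc cells stimulated with conditioned medium. Cells were seeded at 2,000 per well and pre-incubated 4 hr.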

Test [16] is described as follows: qHTS assay to identify small molecule agonists of the sonic hedgehog signaling (Shh) pathway (AID 1259368; calls by dose curve;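 also: NIH/3T3-derived 3T3Gli1-Luc cells carrying a stable Gli1-driven firefly luciferase reporter; series mostly up to about 92 µM; nearly all actives have a fitted effect of over 15% in size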). In a few lines: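 Stable NIH/3T3 Gli1-Luc reporter clone; 24 hr cpd exposure after a 4 hr settling period; luminescence endpoint.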
The nature of test [17]: qHTS RealTime-Glo MT Cell Viability Assay in HEK293 cells - 8 hour (AID 1224887). A digest of the protocol: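 Measured as luminescence from the same continuously cultured HEK293 wells at successive time points (0, 8, 16, 24, 32, 40 h) after compound addition. Reagent present from seeding; dosing at 5 h; incubation 37 C.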
Test [18] addresses Estrogen receptor (Homo sapiens) (UniProt P03372). Put plainly: qHTS assay to identify small molecule antagonists of the estrogen receptor alpha (ER-alpha) signaling pathway using the BG1 cell line in the presence of 0.1 nM 17-beta-estradiol (AID 1259244). Also: nearly all actives have a fitted effect of over 50% in size. In a few lines: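 Seeding of stripped-serum-adapted VM7Luc4E2 cells, 24 h attachment, compound transfer, then 0.1 nM final 17beta-estradiol; after 22 h incubation, ONE-Glo reagent and luminescence reading.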

Test [19] in a line: qHTS RealTime-Glo MT Cell Viability Assay in HEK293 cells - 24 hour (AID 1224886). A digest of the protocol: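 Tox21 10K qHTS, HEK293, 600 cells/well, RealTime-Glo reagent co-dispensed with cells; 5 h preincubation, compound by pintool, 37 C, luminescence at 0–40 h.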

Several values for one entry are separate records, joined by “and”; a condition that tells them apart may be missing. Identical values can stand only once. Inconclusive results are not listed. Activity calls are given as the source filed them. Unless noted, calls follow the shape of the dose curve; as a rule, active = well fitted curve in the direction sought with a large enough effect in the repeat runs; inconclusive = weak or mixed curves; inactive = no such curve, though single readings can be large; an effect the other way counts as inactive or inconclusive.

Estrogen receptor (Homo sapiens), sequence (P03372 whole entry, looked up): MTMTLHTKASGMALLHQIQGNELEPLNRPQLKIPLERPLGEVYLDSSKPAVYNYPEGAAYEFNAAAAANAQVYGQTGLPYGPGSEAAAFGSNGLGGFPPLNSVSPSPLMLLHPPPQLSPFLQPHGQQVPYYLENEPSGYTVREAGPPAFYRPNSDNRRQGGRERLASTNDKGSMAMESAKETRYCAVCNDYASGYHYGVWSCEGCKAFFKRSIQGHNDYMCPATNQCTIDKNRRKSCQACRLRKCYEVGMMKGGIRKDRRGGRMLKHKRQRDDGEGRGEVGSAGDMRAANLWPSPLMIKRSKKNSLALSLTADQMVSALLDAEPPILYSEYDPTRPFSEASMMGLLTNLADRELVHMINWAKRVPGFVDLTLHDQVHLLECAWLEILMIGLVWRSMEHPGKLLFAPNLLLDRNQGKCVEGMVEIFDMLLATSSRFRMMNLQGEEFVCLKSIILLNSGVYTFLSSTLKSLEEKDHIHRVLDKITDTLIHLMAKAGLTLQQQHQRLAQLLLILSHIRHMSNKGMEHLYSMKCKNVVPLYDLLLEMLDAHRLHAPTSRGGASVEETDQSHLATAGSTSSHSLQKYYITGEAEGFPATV

With `CC1(C)NC(=O)N(c2ccc([N+](=O)[O-])c(C(F)(F)F)c2)C1=O`, the Potency entry in [1], in test [2], in test [3], in test [4], in [5] and in test [6] was “inactive” throughout. For the same compound, the Potency result in test [7], in [8], in test [9], in test [10], in [11] and in [12] was “inactive” in each case. Besides, the Potency entry in test [14], in test [15] and in test [16] was “inactive” each time. Moreover, the outcome in test [13] was inactive.

Turning to `c1ccc2c(c1)ccc1cc3c(ccc4ccccc43)cc12`, the Potency entry in [1], in test [2], in test [3], in test [4], in test [5] and in test [17] was “inactive” in each case. Also, the Potency result in [6], in test [7], in [8], in test [10], in test [18] and in test [14] was “inactive” throughout. Besides, the Potency result in test [15] and in test [16] was “inactive” throughout. Also, the Potency in test [12] was 12.1 µM (active) and 15.2 µM (active). For the same compound, in test [13], the compound was called inactive.

As for `CC(C)[C@@H]1CC[C@@H](C)CC1=O`, the Potency result in [1], in test [2], in [3], in test [4], in [5] and in [17] was “inactive” each time. Further, the Potency result in [6], in test [7], in [8], in test [9], in test [10] and in [11] was “inactive” in each case. For the same compound, the Potency result in [12], in test [14] and in [16] was “inactive” each time. For the same compound, the result in [13] was inactive.

On to `CCCCCCOCCOCCO`, for which the Potency entry in [1], in test [2], in [3], in test [4], in [5] and in test [17] was “inactive” in each case. Besides, the Potency entry in [6], in test [7], in test [8], in [9], in test [10] and in [12] was “inactive” throughout. Besides, the Potency result in test [14], in test [15] and in test [16] was “inactive” each time. Further, in [13], the call was inactive.

Regarding `Cc1ccc(C)c(O)c1`, the Potency result in test [1], in [2], in test [3], in [4], in test [5] and in test [6] was “inactive” in each case. Further, the Potency result in test [7], in [8], in [10], in test [12], in test [14] and in test [15] was “inactive” throughout. Moreover, the Potency entry in test [16] is “inactive”. Also, the compound was called inactive in test [13].

For the compound `CCO[Si](CCCNC(N)=O)(OCC)OCC`, the Potency result in test [1], in test [2], in test [3], in test [4], in test [5] and in [19] was “inactive” each time. Besides, the Potency result in test [6], in test [7], in test [8], in [10], in test [18] and in test [12] was “inactive” in each case. In addition, the Potency entry in test [14], in test [15] and in [16] was “inactive” throughout. The outcome in test [13] was inactive.

In the case of `C[N+](C)(C)CCO`, the Potency entry in [1], in [2], in test [3], in test [4], in test [5] and in test [17] was “inactive” each time. Moreover, the Potency result in [6], in test [7], in test [8], in test [9], in [10] and in test [11] was “inactive” in each case. Moreover, the Potency entry in [12], in test [14], in test [15] and in [16] was “inactive” in each case. Moreover, the call in [13] was inactive.
